# Data published in PubChem BioAssay (NCI).
# About 83,000 compounds went through this panel and 20% of them were active in at least one assay; those are over-represented in the sample as a whole.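 Single-concentration screen, 48 h exposure, 96-well plates. Endpoint: percent growth. Below 10 = active.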 Unmarked numbers belong to inactive results. Active and inactive are the calls of the source.
# Legend:
# Assay in all cases: NCI-60 one-dose screen, 48 h (100 = growth as untreated, 0 = no growth, -100 = all killed)
# NCI-H460 lung = details: 10 µM unless noted
# K-562 leukemia = details: 10 µM unless noted
# RXF 393 renal = details: 10 µM unless noted
# SF-295 CNS = details: 10 µM unless noted
# UACC-257 melanoma = details: 10 µM unless noted
# SNB-75 CNS = details: 10 µM unless noted
# U251 CNS = details: 10 µM unless noted
# SK-MEL-5 melanoma = details: 10 µM unless noted
# SK-MEL-2 melanoma = details: 10 µM unless noted
# SN12C renal = details: 10 µM unless noted
# UO-31 renal = details: 10 µM unless noted
# HL-60(TB) leukemia = details: 10 µM unless noted
# MOLT-4 leukemia = details: 10 µM
# SR leukemia = details: 10 µM
# RPMI-8226 leukemia = details: 10 µM unless noted
# IGROV1 ovarian = details: 10 µM
# BT-549 breast = details: 10 µM
# HCT-116 colon = details: 10 µM unless noted
# HCC-2998 colon = details: 10 µM unless noted
# MALME-3M melanoma = details: 10 µM unless noted
Compound,growth (NCI-H460 lung),growth (K-562 leukemia),growth (RXF 393 renal) [%],growth (SF-295 CNS),growth (UACC-257 melanoma),growth (SNB-75 CNS) [%],growth (U251 CNS) [%],growth (SK-MEL-5 melanoma),growth (SK-MEL-2 melanoma) [%],growth (SN12C renal) [%],growth (UO-31 renal),growth (HL-60(TB) leukemia),growth (MOLT-4 leukemia),growth (SR leukemia),growth (RPMI-8226 leukemia),growth (IGROV1 ovarian) [%],growth (BT-549 breast) [%],growth (HCT-116 colon),growth (HCC-2998 colon),growth (MALME-3M melanoma)
COc1cc(N(CCCl)CCCl)ccc1C=Nc1ccccc1C(=O)O,81.1%,95%,102,98%,91%,85.8,95.8,97.4%,113,99.2,78.5%,94.8%,97.2%,84.1%,97.2%,84.1,106,108%,88.2%,
C[As](=O)(O)c1ccc(C(=O)O)cc1,112%,122%,95.9,99.8%,102%,90.2,89.5,108%,99.9,107,93.2%,102%,110%,118%,101%,120,117,110%,116%,112%
NS(=O)(=O)c1nc[nH]c1[N+](=O)[O-],106%,101%,116,108%,119%,,119,101%,111,102,84.7%,102%,102%,102%,101%,115,96.7,104%,100%,102%
Cc1cccc(N(C)c2cccc3c2C(=O)[Se]C3)c1C,62.8%,48.2%,44.7,20.7%,50.7%,,47,66%,62.8,84.8,23%,-17.1% (active),67.9%,4.83% (active),81.9%,28.2,52.4,3.47% (active),47.5%,63.7%
O=c1[nH]c2cc(Cl)ccc2n1C1CCN(CCCC(c2ccc(F)cc2)c2ccc(F)cc2)CC1,-49.2% (active),-59.9% (active),30.5,-27.6% (active),-81.4% (active),60.7,29.4,-80.9% (active),16.8,20.1,-48.3% (active),-70.7% (active),-28.3% (active),16.2%,-52.8% (active),,78.4,,-63.4% (active),-1.17% (active)
CC12CCC(=O)C=C1C(O)CC1C2CCC2(C)C(O)CCC12 (configuration not stated),102%,105%,113,105%,95%,94.5,97.3,98.6%,105,105,87.1%,101%,96.5%,106%,108%,106,117,99%,101%,95.9%
CNC(=O)Oc1ccccc1,104%,109%,112,,102%,80.7,108,97.1%,118,,98.8%,120%,106%,99%,96.4%,116,105,106%,119%,105%
NC(=O)NC(=O)CI,106%,17.7%,65,119%,79.1%,106,94.7,93.9%,92.1,85,,98.3%,13.8%,25.9%,91.3%,69.5,85.8,36.8%,113%,-43.6% (active)
